Results reported in PubChem BioAssay AID686978 (National Center for Advancing Translational Sciences (NCATS), 2013).
Where “and” joins values, the source holds several entries; their conditions need not be identical. Equal entries are not always repeated. About 64,000 (15%) of roughly 420,000 compounds were called active. Inconclusive results (about 27%) are left out. This excerpt belongs to a sample that is enriched for actives. Unmarked numbers belong to inactive results. The call rests on the fitted dose curve; in most records, active means well fitted inhibition curve with a large enough effect; inconclusive means small, poorly fitted or top-dose-only effect; inactive means flat fitted curve, though single readings scatter.

Test: qHTS for Inhibitors of human tyrosyl-DNA phosphodiesterase 1 (TDP1): qHTS in cells in absence of CPT; further: nearly all actives have a fitted effect of over 55% in size
Settings: DT40 Tdp1-/- hTDP1 cells, no CPT, ATP luminescence, 48 h; series mostly up to 46.2 µM; activity change, negative = growth inhibition: at the top concentration
How it was run: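 Stably hTDP1-transfected Tdp1-null chicken DT40 cells were treated with library compounds minus camptothecin and grown for at least 48 hr at 37 °C, after which cellular ATP was quantified by luminescence.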
On the % scale 0 is the no-effect control and ±100 the full control effect; potency means the concentration at half of the fitted maximal effect.

SMILES	activity change, negative = growth inhibition	Potency
O=C(c1ccccc1[N+](=O)[O-])N1CCC2(CC1)OCCO2	-1.62%	
CN(C)c1nc(N(C)C)nc(N(C#N)CCCl)n1	-14.3%	
COc1cc2c(cc1OC)[C@@H]1C(=O)c3ccc(O)c(CC=C(C)C)c3OC1CO2 (some centres undefined)	-17.4%	
CC(=O)OC1C2(CC3N4C(=O)C5(CO)SSC4(CC31O)C(=O)N5C)OC(C)C(C)(C)C2=O (centres undefined)		0.164 µM (active)
CCOc1cccc(=NC2CCCCC2)c2c(C)[nH]c(C)c12		5.8 µM (active)
OC(CNC1CCCCC1)c1ccccc1 (centres undefined)	-4.78%	
COC(=O)C1=C(c2ccc(F)cc2F)C[C@@H]2CC[C@H]1N2C(=O)NC1CC1	-26.6%	
COC(=O)C1=C(c2ccc(C(C)=O)cc2)C[C@@H]2CC[C@H]1N2C(=O)NCCNC(C)=O	13.1%	
Cn1c(O)c(C(=Nc2ccc(F)cc2)c2ccccc2)c(=O)n(C)c1=O		9.2 µM (active)
N[C@H](Cc1o[nH]c(=O)c1Cl)C(=O)O	-6.29%	
Cn1cc(C(=O)OCC(=O)N2CCCC2)c2ccccc21	3.73%	
C=CCN1C(=O)NC(=O)/C(=C/c2ccc(OCC(=O)Nc3ccc(C)cc3)cc2)C1=O		inactive
CCCCCn1c(=O)c(C(=O)NCc2ccccc2)c(O)c2ccccc21		6.51 µM (active)
CN1CCN(Cc2ccccc2C(F)(F)F)CC1	-3.05%	
COc1cccc(OC)c1C(=O)NC(=S)N1C[C@H]2C[C@H](C1)c1cccc(=O)n1C2	0.63%	
CC(C)(c1ccc(OC[C@@H]2CO2)cc1)c1ccc(OC[C@H]2CO2)cc1		11.9 µM (active)
CCCCn1c(=O)c(C(=O)Nc2ccccc2Cl)c(O)c2ccccc21		25.9 µM (active)
Cc1ccc(NC(=O)COc2ccc(-n3ccnc3)cc2)cc1Cl		20.6 µM (active)
CC(=O)N(C1=NCCCS1)c1ccccc1F	-3.5%	
CN(C)CC1CCCCC1=O (centres undefined)		13 µM (active)
COc1ccc(-n2c(O)c(C(C)=Nc3ccc4c(c3)CCC4)c(=O)[nH]c2=O)cc1	-28.5%	
COc1ccccc1NC(=O)N1C[C@@H]2C[C@@H](C1)c1cccc(=O)n1C2	2.23%	
Cc1ccsc1C(=O)C1CCCN(Cc2ccc(O)cc2)C1 (centres undefined)	-18%	

SMILES	activity change, negative = growth inhibition	Potency
C/C(CCc1c[nH]c2ccccc12)=N\O	-14.6%	
CCOC(=O)CC1=C(C(=O)OCC)C2(C(=O)N1)C(C(=O)OC)=C(N)Oc1ccccc12 (centres undefined)	0.689%	
Cc1cc(N2C(=O)C3CCCN3C2c2ccc(Cl)c(Cl)c2)no1 (centres undefined)	6.03%	
c1ccc2c(c1)[I+]c1ccccc1-2		33.5 nM (active) and 15.8 nM (active) and 126 nM (active)
Cc1cc(-c2ccc(N)c(C)c2)ccc1N	-2.65%	
COP(=O)(NS(=O)(=O)c1ccccc1)OC	10.3%	
CCc1nnc(NS(=O)(=O)c2ccc(N=Cc3c(O)n(-c4ccccc4)c(=O)[nH]c3=O)cc2)s1	-5.93%	
c1ccc(Cc2nn3c(Cn4cnc5ccccc54)nnc3s2)cc1		23.1 µM (active)
CC(=O)Nc1ccccc1C(=O)OCC(=O)c1cccc2ccccc12	-16.9%	
N=c1ccccn1Cc1ccccc1	-7.46%	
C[C@]12CC[C@H](O)CC1=C([N+](=O)[O-])CC1C2CC[C@@]2(C)C1CC[C@@H]2O (some centres undefined)	-26.1%	
CCN1CCN(c2nc3c(c(=O)[nH]2)CCC3)CC1	14.2%	
COc1ccc(-n2c(-c3ccccc3)nc3ccccc3c2=O)cc1		13 µM (active)
N#CC1=C(N)Oc2c(c(=O)oc3ccccc23)C1c1ccccc1OC(=O)c1cccs1 (centres undefined)		23.1 µM (active)
CCOC(=O)c1ccc(N2C(=O)c3[nH]nc(-c4ccccc4)c3C2c2ccc(C(C)C)cc2)cc1 (centres undefined)		25.9 µM (active)
Cc1ccc(P(=S)(c2ccc(C)o2)N2CCOCC2)o1	-28.3%	
CCOP(=S)(OCC)SCOC(=O)NCC(=O)OC	-18.9%	
CC[C@H]1CN2CCc3cc(OC)c(OC)cc3[C@@H]2C[C@@H]1C[C@H]1NCCc2cc(OC)c(OC)cc21		150 nM (active) and 36.6 nM (active)
COC(=O)C1=C(c2cccc(OCc3ccccc3)c2)C[C@@H]2CC[C@H]1N2C(=O)NNCc1ccccc1		10.3 µM (active)
c1ccc(CCN2CCC3(CC2)OCCO3)cc1	-14.2%	
COC(=O)C(O)(c1ccc(NC(=O)c2ccco2)c(OC)c1)C(F)(F)F (centres undefined)		inactive
CCc1ccc(N(CC)C(=O)CCn2cnc3onc(-c4ccc(F)cc4)c3c2=O)cc1		13 µM (active)
COc1ccc2cc1Oc1ccc(cc1)C[C@H]1c3cc(c(OC)cc3CCN1C)Oc1c(O)c(OC)cc3c1[C@H](C2)N(C)CC3		8.2 µM (active)

SMILES	activity change, negative = growth inhibition	Potency
CCCCn1c(O)c(C(CC)=NCc2ccco2)c(=O)[nH]c1=O	-24.9%	
O=C(/C=C/c1cccs1)c1cc(Cl)ccc1OC(=O)N1CCOCC1		16.4 µM (active)
COC(=O)C1=C(c2ccccc2)C[C@@H]2CC[C@H]1N2C(=O)NCc1ccco1	-23.1%	
O=c1[nH]c(=S)n(C2CC2)c(O)c1/C=N/N1CCOCC1	-2.56%	
C[C@@H]1Cn2cnc(C(=O)Nc3ccc(CNC(=O)OC(C)(C)C)cc3)c2C(=O)N1	-111%	
CCN1C(=O)NC(=O)C2(CCCC2)C1=O	-4.11%	
C=CCn1c(O)c(/C=N/N2CCOCC2)c(=O)[nH]c1=S	3.41%	
Cc1cc(=O)oc2c(C)c(OCC(=O)N3CCN(Cc4ccc5c(c4)OCO5)CC3)ccc12		inactive
O=[N+]([O-])c1ccc(Cl)c(Cl)c1	-16.7%	
Cn1c(O)c(C=NCCCC(=O)O)c(=O)n(C)c1=O	1.24%	
CC1CCCN1CCC(C(N)=O)(c1ccccc1)c1ccccc1 (centres undefined)	-4.44%	
Cc1nc2ccccn2c1P(=S)(N1CCCCC1)N1CCCCC1		18.4 µM (active)
CCN(Cc1ccccc1)S(=O)(=O)c1ccc2c(c1)CCCN2C(C)=O		18.4 µM (active)
CCOC(=O)CC(SP1(=S)OCC2(CCCCO2)C(C2CCCCO2)O1)C(=O)OCC (centres undefined)	-23.8%	
COC1=CC=C2[C@H]3Cc4ccc(OC)c5c4[C@@]2(CCN3C)C1O5 (some centres undefined)	-16.4%	
Oc1ccc2c3c1OC1[C@H](O)CC[C@@]4(O)[C@@H](C2)N(CC2CC2)CC[C@]314 (some centres undefined)		inactive
CN1CCN(Cc2ccc(OC(F)(F)F)cc2)CC1	-2.54%	
ClC(Cl)(Cl)c1ccccc1	7.72%	
CCOC(=O)C1CN(C)CCC1=O (centres undefined)	-26%	
CN1CC[C@H](c2c(O)cc(O)c3c(=O)cc(-c4ccccc4Cl)oc23)[C@H](O)C1		0.0282 µM (active)
COc1ccc(C2Oc3c(I)c(OC)cc(OC)c3CC2O)cc1OC (centres undefined)	-14.9%	
CC1CC=CCC12C(=O)NC(=S)NC2=O (centres undefined)	0.763%	
C=CCSSCC=C	2.53%	
